# Compound activity as filed in PubChem.
# Hits are enriched below; roughly 6.8% of the tested compounds scored in any of these assays.
# C diff growth: C. difficile growth inhibitors, primary screen, HTS; Clostridium difficile clinical isolate growth, OD600, 24 h; active compounds read low; growth activity, negative = inhibition, % at 16 µg/mL (by protocol); 86,000 tested, 0.25% active;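 active = mean growth activity at or below -80% and every replicate also at or below -80%; inconclusive = mean at or below -80% but some replicate above -80%; inactive = mean growth activity above -80%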;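 note: 0% = DMSO wells and -100% = levofloxacin 16 µg/mL wells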
# T cruzi growth: T. cruzi intracellular proliferation inhibitors, primary screen, cell-based, beta-gal Tulahuen parasites, NIH3T3 host, luminescence | T. cruzi beta-gal in NIH3T3, GalScreen luminescence, 90 h | inhibition, % at 8.34 µM | 77,000 tested, 5.9% active;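 active = mean inhibition above about 93%, with at least 55% of replicates each passing it, limit read from the data, passing the limit was not always enough; inconclusive = only one of those two conditions holds; inactive = neither condition holds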
# Pf Dd2 growth: P. falciparum Dd2 growth inhibitors, primary screen, SYBR Green fluorescence, single dose replicates | 72 h; active compounds read low | activity change, % at 10 µM | 94,000 tested, 2.3% active; in the data active = activity change below about -80%; inconclusive = no clear call, values can overlap the other calls
# Starred values were filed as active, the others as inactive; ? = inconclusive; · = no result shown; ! = repeats disagree.
SMILES,C diff growth,T cruzi growth,Pf Dd2 growth
C[C@H]1CN([C@@H](C)CO)C(=O)c2cc(C#CC3CC3)cnc2O[C@H]1CN(C)C(=O)c1ccccc1,0,-2,10
COc1ccc(NC(=O)Nc2ccc3c(c2)C(=O)N([C@@H](C)CO)C[C@@H](C)[C@@H](CN(C)Cc2ccc(C(F)(F)F)cc2)OCCCC[C@@H](C)O3)cc1,-1,78,-83*
C/C=C/c1ccc2c(c1)O[C@H](CN(C)Cc1cncnc1)[C@H](C)CN([C@@H](C)CO)S2(=O)=O,7,·,12
C[C@@H]1CN([C@H](C)CO)C(=O)c2cccc(NC(=O)c3ccc(-c4nccs4)cc3)c2O[C@H]1CN(C)Cc1ccc(C(=O)O)cc1,1,9,-24
CC=Cc1ccc2n(c1=O)C[C@@H]1[C@@H](CO)[C@H](C(=O)NCCC)[C@H]2N1C(=O)c1ccccc1 (mixture of isomers),-1,-15,10
O=S(=O)(N[C@H]1CC[C@H](CCn2cc(-c3cccc(F)c3)nn2)O[C@H]1CO)c1ccc(Cl)cc1,·,39,7
C[C@@H]1CCCCO[C@@H](CN(C)Cc2ccc(Cl)c(Cl)c2)[C@H](C)CN([C@H](C)CO)C(=O)c2cc(NC(=O)Nc3ccc(C(F)(F)F)cc3)ccc2O1,21,51,-86*
C[C@@H]1CCCCO[C@H](CN(C)Cc2ccc(Cl)c(Cl)c2)[C@H](C)CN([C@@H](C)CO)C(=O)c2cc(NC(=O)Nc3ccc(C(F)(F)F)cc3)ccc2O1,16,60,?
O=C(C1CC1)N1CCCCN2[C@H](C1)[C@H](c1ccc(C#CC3CC3)cc1)[C@@H]2CO,4,60,20
C[C@H](CO)N1C[C@H](C)[C@H](CN(C)C(=O)Nc2ccccc2)Oc2ncc(-c3cccc(C(F)(F)F)c3)cc2C1=O,18,91,-26
C[C@@H]1CN([C@@H](C)CO)S(=O)(=O)c2ccc(-c3cncnc3)cc2O[C@@H]1CN(C)Cc1ccccc1,-5,62,0
C[C@H](CO)N1C[C@H](C)[C@H](CN(C)Cc2ccccc2)Oc2ccc(NC(=O)CCN3CCOCC3)cc2C1=O,3,5,-9
CO[C@H]1CN(C)C(=O)c2cc(NC(=O)C3CC3)ccc2OC[C@H](C)N(C(=O)c2cccnc2)C[C@H]1C,·,-45,-4
CN1c2ccc(-c3cccc(C#N)c3)cc2[C@H]2[C@H](CCN2S(=O)(=O)c2ccccc2F)[C@@H]1CO,3,51,-7
COCc1cn(CC[C@@H]2CC[C@H](NC(=O)Nc3ccc(Cl)cc3)[C@@H](CO)O2)nn1,0,20,-5
COc1ccc(CN(C)C[C@@H]2OCCCC[C@H](C)Oc3ccc(NC(=O)Nc4ccc(C(F)(F)F)cc4)cc3C(=O)N([C@@H](C)CO)C[C@@H]2C)cc1,-15,96,-87*
COc1ccc(CN(C)C[C@H]2Oc3ccc(NC(=O)CCCCCC(=O)Nc4ccccc4N)cc3CC(=O)N([C@H](C)CO)C[C@H]2C)cc1,-17,24,-39
CC(=O)N1[C@H](C(=O)NCC2CC2)[C@@H](CO)[C@@H]2Cn3c(ccc(-c4ccccc4F)c3=O)[C@@H]21,-1,25,15
COc1ccc(S(=O)(=O)Nc2ccc3c(c2)CC(=O)N([C@@H](C)CO)C[C@@H](C)[C@H](CN(C)S(C)(=O)=O)O3)cc1,-7,-6,-4
OC[C@@H]1Nc2ccc(C#Cc3ccccc3)cc2[C@@H]2[C@H]1CCN2Cc1nccs1,40,·,-77
CN1c2ccc(-c3cccc(F)c3)cc2[C@H]2[C@H](CCN2C(=O)c2ccc3c(c2)OCO3)[C@H]1CO,-27,36,5
COCC#Cc1ccc([C@@H]2[C@@H](CO)N3C(=O)CN(C(=O)Nc4ccc(F)cc4)C[C@H]23)cc1,-5,·,9
CCCNC(=O)C[C@@H]1CC[C@H]2[C@@H](COC[C@H](O)CN2C(=O)Nc2ccccc2OC)O1,·,48,1
CC(C)NC(=O)Nc1cccc2c1O[C@H](CN(C)Cc1ccc(-c3ccccc3)cc1)[C@H](C)CN([C@@H](C)CO)C2=O,17,-42,-85*
C[C@H](O)C#Cc1ccc2c(c1)O[C@@H](CN(C)Cc1ccccn1)[C@H](C)CN([C@@H](C)CO)S2(=O)=O,8,5,-19
SMILES,C diff growth,T cruzi growth,Pf Dd2 growth
CC(C)NC(=O)Nc1cccc2c1O[C@H](CN(C)C(=O)Nc1ccc3c(c1)OCO3)[C@H](C)CN([C@@H](C)CO)C2=O,·,39,-83*
CC(C)C#Cc1ccc([C@@H]2[C@@H](CO)N3C(=O)CN(C(=O)C4CCCCC4)C[C@H]23)cc1,28,·,-21
COc1ccc(-c2ccccc2[C@H]2[C@@H](C#N)N(C(=O)C3CCCCC3)[C@H]2CO)cc1,-1,·,-93*
C[C@@H]1CCCCO[C@@H](CN(C)S(=O)(=O)c2ccc(Cl)cc2)[C@@H](C)CN([C@H](C)CO)C(=O)c2cc(NC(=O)Cc3ccccc3)ccc2O1,5,45,-83*
C/C=C/c1cnc2c(c1)C(=O)N([C@@H](C)CO)C[C@@H](C)[C@@H](CN(C)C(=O)NC1CCCCC1)O2,1,72,14
N#C[C@H]1[C@@H](c2ccc(C3=CCCCC3)cc2)[C@H](CO)N1C(=O)NC1CCCC1,37,·,15
COc1ccc2c3c(n(C)c2c1)[C@@H](CO)N(C(=O)Nc1ccc(F)cc1)CC31CN(S(=O)(=O)c2cccc(C)c2)C1,-16,·,-27
CCC(=O)N1CC2(C1)CN(Cc1ccccc1Cl)[C@H](CO)c1[nH]c3cc(OC)ccc3c12,10,·,-85*
C[C@@H]1CN([C@@H](C)CO)C(=O)c2c(c3ccccc3n2C)-c2ccccc2CO[C@H]1CN(C)Cc1ccc(Cl)c(Cl)c1,4,·,-91*
CN1C(=O)c2cc(NC(=O)C3CCCC3)ccc2OC[C@H]2O[C@H](CC(=O)NCCc3ccncc3)CC[C@@H]21,-7,·,11
O=C(N[C@H]1CC[C@@H](CC(=O)N2CCc3ccccc3C2)O[C@H]1CO)C1CC1,1,·,-11
C[C@@H]1CN([C@@H](C)CO)C(=O)c2cccc(NC(=O)C3CCCCC3)c2O[C@@H]1CN(C)Cc1ccc(C(=O)Nc2ccccc2N)cc1,0,57,-85*
C[C@@H]1CN([C@@H](C)CO)C(=O)c2cc(NC(=O)C3CCCCC3)ccc2O[C@H]1CN(C)Cc1ccc(Oc2ccccc2)cc1,12,109,-45
C[C@@H]1CN([C@H](C)CO)C(=O)c2cc(NS(=O)(=O)c3ccc(F)cc3)ccc2O[C@H]1CN(C)S(=O)(=O)c1ccc(Cl)cc1,-6,30,-12
COc1ccc(-c2ccc(C3[C@H]4CNC[C@@H]3N4S(=O)(=O)c3cn(C)cn3)cc2)cc1 (stereo partly specified),-12,·,7
O=C(C[C@@H]1CC[C@@H](NC(=O)CN2CCOCC2)[C@H](CO)O1)NCc1cccc(F)c1,·,12,18
C[C@@H]1CCCCO[C@@H](CN(C)Cc2ccc3c(c2)OCO3)[C@@H](C)CN([C@H](C)CO)C(=O)c2cc(NC(=O)CCCCCC(=O)Nc3ccccc3N)ccc2O1,-2,·,-85*
Cc1ccc(S(=O)(=O)N(C)C[C@@H]2OCCCC[C@H](C)Oc3ccc(NC(=O)Nc4ccc(F)cc4)cc3C(=O)N([C@H](C)CO)C[C@H]2C)cc1,·,·,-82*
COc1ccccc1S(=O)(=O)N(C)C[C@@H]1OCc2ccccc2-c2c(n(C)c3ccccc23)C(=O)N([C@H](C)CO)C[C@@H]1C,-6,82,-94*
COc1ccc(CN(C)C[C@H]2OCCCC[C@H](C)Oc3ccc(NC(=O)NC(C)C)cc3C(=O)N([C@H](C)CO)C[C@H]2C)cc1,3,-31,·
O=C(N[C@H]1CC[C@H](CCn2cc(-c3ccccc3)nn2)O[C@H]1CO)c1cnccn1,-12,41,12
